Assay [1] addresses Cellular tumor antigen p53 (Homo sapiens) (UniProt P04637). Kind of assay: Primary qHTS for small molecule compounds that upregulate eGFP-tagged delta133p53alpha (in N-terminal) cells. (AID 2060322). Further: nearly all actives have a fitted effect of over 75% in size. Further: potency means the concentration at half of the fitted maximal effect.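 On activation: series mostly up to about 56 µM; 0% = DMSO vehicle and 100% = reference activator.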 The following applies: NCI-H358 eGFP-delta133p53alpha fluorescence, 24 h; activation: active compounds read high. The method in brief:
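NCI-H358 cells pre-induced 24 h with 10 ng/ml doxycycline to express N-terminal eGFP-delta133p53alpha, then dosed 24 h at 37C without doxycycline; fixed, Hoechst-stained, GFP intensity by laser scanning cytometry, normalized to DMSO (0%) and 57.5 uM 5-azacytidine (100%).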

Assay [2] addresses Aldehyde dehydrogenase, mitochondrial (Homo sapiens) (UniProt P05091). Kind of assay: qHTS for Inhibitors of the Aldehyde Dehydrogenase Family (ALDH2) Primary screen (AID 2061308;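 further: plate controls were vehicle for no effect and reference inhibitor for full effect; nearly all actives have a fitted effect of over 55% in size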). (In general: In qHTS, concentration-response curves come from the screen itself.)
In assay [3] the target is Retinaldehyde dehydrogenase 3 (Homo sapiens) (UniProt P47895). Kind of assay: qHTS for Inhibitors of the Aldehyde Dehydrogenase Family (ALDH1A3) Primary screen (AID 2061315).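 Further: plate controls were DMSO vehicle for no effect and reference inhibitor for full effect.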

The structures appear in SMILES notation. Several values for one entry are separate records, joined by “and”; a condition that tells them apart may be missing. Equal values may be shown once. Records with an inconclusive call do not appear. A number with no mark means an inactive call. Activity calls are given as the source filed them. The call rests on the fitted dose curve; in most records, active means well fitted curve in the direction sought with a large enough effect; inconclusive means small, poorly fitted or top-dose-only effect, or another doubt; inactive means no such curve, though single readings can be large; an effect the other way counts as inactive or inconclusive. Peptide text beside a SMILES is read from it.

Chain of Cellular tumor antigen p53 (Homo sapiens) (P04637 whole entry, looked up): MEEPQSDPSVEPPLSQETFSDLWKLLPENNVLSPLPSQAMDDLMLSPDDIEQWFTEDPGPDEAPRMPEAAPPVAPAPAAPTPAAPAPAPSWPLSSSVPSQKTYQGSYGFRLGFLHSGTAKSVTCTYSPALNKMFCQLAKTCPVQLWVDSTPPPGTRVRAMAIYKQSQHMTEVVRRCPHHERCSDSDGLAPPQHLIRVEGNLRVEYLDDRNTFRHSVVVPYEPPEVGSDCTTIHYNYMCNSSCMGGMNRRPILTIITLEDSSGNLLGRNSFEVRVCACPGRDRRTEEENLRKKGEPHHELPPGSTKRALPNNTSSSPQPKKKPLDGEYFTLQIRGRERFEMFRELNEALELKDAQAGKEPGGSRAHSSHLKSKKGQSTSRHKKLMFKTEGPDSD

For the molecule `C/C1=C\C[C@]2(C)C(=O)C(O)=C([C@H](C)CO)[C@H]2C/C=C(\C)[C@@H](O)CC/C(C)=C/CC1`, in assay [1], the activation is -6.11%. In addition, the Potency result in assay [2] and in assay [3] was “inactive” throughout.

Take `CC1(C)CCC[C@@]2(C)C1[C@H](OC(=O)/C=C/C=C/C(=O)O)C=C1COC(=O)[C@@]12O` (some centres undefined): in assay [1], the activation is -13%. Besides, the Potency result in assay [2] and in assay [3] was “inactive” in each case.

`C=CC1(C)CC2CCC3C(C)(C(=O)O)CCCC3(C)C2=CC1=O` (centres undefined): the activation in assay [1] was -16%. The Potency entry in assay [2] and in assay [3] was “inactive” throughout.

With `CCN1C(=O)c2ccccc2C1Nc1ccc(OCCN2CCCCC2)cc1` (centres undefined), the activation in assay [1] was -18.4%. The Potency result in assay [2] and in assay [3] was “inactive” each time.

On to `COC(=O)CCC1(C)C(C(C)(C)O)C(O)CC2(C)Oc3c(C)c4c(c(OC)c3CC21)C(=O)OC4` (centres undefined), for which the activation in assay [1] is -3.82%. The Potency result in assay [2] and in assay [3] was “inactive” each time.

Take `CCOc1cccc(NC(=O)c2ccc(N3CCCC3)c(C(F)(F)F)c2)c1`: in assay [1], the activation is 5.67%. Further, the Potency entry in assay [2] and in assay [3] was “inactive” throughout.

For the molecule `C=CC(C)(O)CC/C=C(\C)C(=O)OCC1OC(OC2CCC3(C)C(CCC4(C)C3CC=C3C5CC(C)(C)C(O)CC5(C(=O)O)CCC34C)C2(C)C)C(O)C(OC2OC(CO)C(O)C(OC3OC(CO)C(O)C(OC4OC(COC5OC(CO)C(O)C(O)C5O)C(O)C(O)C4O)C3O)C2O)C1O` (centres undefined), in assay [1], the activation was 9.92%. For the same molecule, the activity change, negative = inhibition in assay [2] was 1.9% [at 11.2 µM]; in assay [3], -5.36% [at 11.2 µM].

In the case of `O=C(OC1C=C(CO)C2C(OC3OC(CO)C(O)C(O)C3O)OC=CC12)c1ccc(O)cc1` (centres undefined), the activation in assay [1] was -16%. Also, the Potency entry in assay [2] and in assay [3] was “inactive” throughout.

Consider `CC(=O)N[C@@H](CCCCN)C(=O)N(C)[C@@H](CC(C)C)C(=O)N[C@H](C(=O)N(C)[C@@H](Cc1ccccc1)C(=O)N[C@H](Cc1ccccc1)C(N)=O)C(C)C`, for which the activation in assay [1] was 7.67%. Further, the activity change, negative = inhibition in assay [2] was 0.957% [at 5.59 µM]; in assay [3] it was 0.0688% [at 5.59 µM].

For `COc1ccccc1C(=O)Nc1cccc(NC(=O)c2cccc(C)c2)c1`, in assay [1], the activation was -11.7%. Further, the Potency result in assay [2] and in assay [3] was “inactive” in each case.

For the molecule `C=CC(=O)Nc1cc(-n2c(=O)ccc3cnc4ccc(-c5ccc(NS(C)(=O)=O)cc5)cc4c32)ccc1C`, in assay [1], the Potency was 10.7 µM (active). For the same molecule, the Potency result in assay [2] and in assay [3] was “inactive” in each case.

With `CC(=O)c1c(C)cc(O)cc1O[C@@H]1O[C@H](CO)[C@@H](O)[C@H](O)[C@H]1O`, in assay [1], the activation was -17.6%. Further, the Potency entry in assay [2] and in assay [3] was “inactive” throughout.

Consider `COc1c(C)c(OCC=C(C)C)cc2c1CNC2=O`, for which the activation in assay [1] was -19.8%. For the same molecule, the Potency entry in assay [2] and in assay [3] was “inactive” each time.

Turning to `OC[C@H]1O[C@H](O[C@]2(CCl)O[C@H](CCl)[C@@H](O)[C@@H]2O)[C@H](O)[C@@H](O)[C@H]1Cl`, the activation in assay [1] was -5.86% and -10%. Besides, the Potency result in assay [2] and in assay [3] was “inactive” in each case.

For the molecule `N#Cc1cnc2cnc(NCc3cccnc3)cc2c1Nc1ccc(F)c(Cl)c1`, in assay [1], the Potency is 2.69 µM (active). Further, the Potency entry in assay [2] and in assay [3] was “inactive” throughout.

In the case of `C[C@@H]1O[C@@H](O[C@H]2[C@H](O[C@H]3[C@H](O)[C@@H](C(=O)O)O[C@@H](O[C@H]4CC[C@@]5(C)C(CC[C@]6(C)C5CC[C@]57OC[C@@]8(CCC(C)(C)CC85)[C@H](O)C[C@]76C)C4(C)C)[C@@H]3O[C@@H]3O[C@H](CO)[C@@H](O[C@@H]4OC[C@@H](O)[C@H](O)[C@H]4O)[C@H](O)[C@H]3O)O[C@H](CO)[C@H](O)[C@@H]2O)[C@H](O)[C@H](O)[C@H]1O` (some centres undefined), the activation in assay [1] was -6.87%. The activity change, negative = inhibition in assay [2] was 5.88% [at 11.2 µM]; in assay [3] it was -5.39% [at 11.2 µM].

In the case of `CSCC[C@H](NC(=O)[C@H](CO)NC(=O)[C@H](CCC(=O)O)NC(C)=O)C(=O)N[C@H](C=O)CC(=O)O` (Ac-ESMD-aldehyde), the activation in assay [1] was 12.3%. The activity change, negative = inhibition in assay [2] is -17.2% [at 11.2 µM]; in assay [3] it was -13.4% [at 11.2 µM].

`COC(=O)C1(C)CCC2(C(=O)O)CCC3(C)C(=CCC4C5(C)CC(O)C(OC6OCC(O)C(O)C6O)C(C)(CO)C5CCC43C)C2C1` (centres undefined): in assay [1], the activation was -6.11%. Further, the Potency entry in assay [2] and in assay [3] was “inactive” each time.

For `CC1(C)SC2C(NC(=O)[C@H](NC(=O)N3CCNC3=O)c3ccccc3)C(=O)N2C1C(=O)O` (some centres undefined), the activation in assay [1] was 17%. Also, the Potency entry in assay [2] and in assay [3] was “inactive” in each case.

Take `CC1C/C=C/C=C\CCCCC(O)C/C=C/C(=O)O1` (centres undefined): the activation in assay [1] was -17.9%. For the same molecule, the Potency result in assay [2] and in assay [3] was “inactive” each time.

For `CC1CCC2(C(=O)OC3OC(CO)C(O)C(O)C3O)CCC3(C)C(=CCC4C5(C)CC(O)C(O)C(C)(C(=O)O)C5CCC43C)C2C1(C)O` (centres undefined), the activation in assay [1] was -18.3%. Further, the Potency entry in assay [2] and in assay [3] was “inactive” each time.

In the case of `C=CCC1=C[C@]2(OC)[C@H](C)[C@@H](c3ccc4c(c3)OCO4)O[C@]2(OC)CC1=O`, the activation in assay [1] was 1.53%. The Potency result in assay [2] and in assay [3] was “inactive” each time.

`C[C@@H]1O[C@@H](O[C@H]2[C@H](O[C@H]3CC[C@@]4(C)C(CC[C@]5(C)C4C=C[C@]46OC[C@@]7(CCC(C)(C)C[C@H]74)[C@@H](O[C@@H]4O[C@@H](C)[C@H](O)[C@@H](O)[C@H]4O)C[C@]65C)[C@]3(C)CO)O[C@H](CO)[C@@H](O)[C@@H]2O[C@@H]2O[C@H](CO)[C@@H](O)[C@H](O)[C@H]2O)[C@H](O)[C@H](O)[C@H]1O` (some centres undefined): the activation in assay [1] was 0%. Besides, the Potency entry in assay [2] and in assay [3] was “inactive” in each case.
